A selection: hits, their analogues and other compounds. The true share with any hit is near 2.8%.
HSP90 inh: HSP90 inhibitors, primary screen, cell lysate, luminescence; Heat shock protein HSP 90 (rabbit reticulocyte lysate; luciferase refolding); Rabbit reticulocyte lysate, luciferase refolding luminescence, 3 h; inhibition, % at 5.6 µM; 290,000 tested, 0.91% active;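 active = inhibition above the screen-wide mean plus 3 SD, computed separately per campaign, cut at about 16% in these data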;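 note: 0% = DMSO wells and 100% = 60 µM geldanamycin wells; inhibitors lower the luminescence because luciferase stays unfolded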
SENP7 block: SENP7 protease inhibitors, primary screen, biochemical, luminescence, uHTS. Sentrin-specific protease 7 (Homo sapiens), Q9BQF6. recombinant SENP7, Z-RLRGG-aminoluciferin luminescence, 40 min. inhibition, % at 5 µM. 330,000 tested, 1.5% active. AID 434973, 2010;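 active = inhibition above about 50% at the single test dose, limit read from the data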;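 note: plate controls were DMSO with enzyme for no effect and no enzyme buffer wells for full effect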
SENP6 inh: SENP6 protease inhibitors, primary screen, biochemical, luminescence, uHTS. inhibition, % at 10 µM. Sentrin-specific protease 6 (Homo sapiens), Q9GZR1. Recombinant SENP6 catalytic domain, aminoluciferin luminescence. 330,000 tested, 1.8% active;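 active = inhibition above about 50% at the single tested dose, limit read from the data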;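 note: plate controls were DMSO wells with enzyme for no effect and DMSO wells lacking enzyme for full effect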
SENP8 block-1: SENP8 protease inhibitors, primary screen, biochemical, luminescence | Sentrin-specific protease 8 (Homo sapiens), Q96LD8 | purified SENP8, Z-RLRGG-aminoluciferin cleavage | inhibition, % at 10 µM | 330,000 tested, 1.2% active | AID 2540, 2010; in the data active = inhibition above about 50%
SENP8 block-2: human SENP8 protease inhibitors, primary screen, biochemical, fluorescence, Nedd8 protein substrate, uHTS; Sentrin-specific protease 8 (Homo sapiens), Q96LD8; recombinant SENP8; inhibition, % at 20 µM; 360,000 tested, 0.64% active; in the data active = inhibition mostly above about 40%, no sharp cut-off; inactive = mostly below about 27%
HSP90 confirm: HSP90 inhibitors, confirmation, cell lysate, luminescence | shares compounds with HSP90 inh | rabbit reticulocyte lysate, luciferase refolding luminescence, 3 h | inhibition, % at 5.9 µM | 2,300 tested, 64% active | AID 1846, 2009; in the data active = inhibition above about 18%;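 note: 0% = vehicle wells and 100% = reference inhibitor wells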
FLuc counter: firefly luciferase inhibitors, HSP90 counter-screen, confirmation, artefact control for HSP90 inhibitor project, biochemical, luminescence, triplicate. inhibition, % at 5.9 µM. purified native firefly luciferase. 2,300 tested, 48% active. AID 1847, 2009. shares compounds with HSP90 inh;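 active = inhibition above the mean inhibition of all tested sample wells plus 3 SD, cut at about 10% in these data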;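 note: 0% = DMSO with luciferase and 100% = wells lacking luciferase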
Target sequence (P08659 whole entry, looked up): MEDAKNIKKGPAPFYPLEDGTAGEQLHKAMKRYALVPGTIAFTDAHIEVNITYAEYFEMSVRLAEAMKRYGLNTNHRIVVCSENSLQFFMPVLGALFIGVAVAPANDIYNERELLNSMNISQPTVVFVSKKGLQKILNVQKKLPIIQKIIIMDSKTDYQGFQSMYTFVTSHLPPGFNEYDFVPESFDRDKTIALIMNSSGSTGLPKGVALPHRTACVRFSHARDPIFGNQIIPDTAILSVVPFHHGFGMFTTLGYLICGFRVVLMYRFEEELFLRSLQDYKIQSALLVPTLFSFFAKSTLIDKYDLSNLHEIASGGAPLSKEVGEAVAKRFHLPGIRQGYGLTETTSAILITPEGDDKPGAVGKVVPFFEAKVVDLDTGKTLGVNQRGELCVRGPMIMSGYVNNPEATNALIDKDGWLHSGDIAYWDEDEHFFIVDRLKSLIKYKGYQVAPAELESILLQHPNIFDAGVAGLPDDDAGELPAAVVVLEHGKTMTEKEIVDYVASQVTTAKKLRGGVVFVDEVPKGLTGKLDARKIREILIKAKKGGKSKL
SENP8 conf-1: SENP8 protease inhibitors, retest, confirmation, biochemical, luminescence, single concentration. Recombinant SENP8, Z-RLRGG-aminoluciferin luminescence, 60 min. shares compounds with SENP7 block. 6,200 tested, 40% active. inhibition, % at 12.5 µM. AID 488912, 2010;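 active = mean inhibition across replicates above about 50%, limit read from the data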
SENP6 confirm: SENP6 protease inhibitors, confirmation, biochemical, luminescence, single concentration; shares compounds with SENP7 block; recombinant SENP6, Z-RLRGG-aminoluciferin luminescence; inhibition, % at 12.5 µM; 6,200 tested, 58% active
SENP7 conf: SENP7 protease inhibitors, retest, confirmation, biochemical, luminescence, single concentration; shares compounds with SENP7 block; 6,200 tested, 69% active; recombinant SENP7, Z-RLRGG-aminoluciferin luminescence, 40 min; AID 488917, 2010; inhibition, % at 12.5 µM
Casp3 select: caspase-3 protease inhibitors, confirmation, selectivity assay for SENP inhibitor project, biochemical, single concentration | shares compounds with SENP7 block | purified caspase-3, Z-DEVD-aminoluciferin luminescence, 60 min | inhibition, % at 12.5 µM | 6,200 tested, 60% active | AID 488918, 2010;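 active = mean inhibition above about 50%, limit read from the data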;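 note: plate controls were enzyme with DMSO for no effect and wells without caspase-3 for full effect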
Luc interf: luminescence interference (SENP counter-screen). shares compounds with SENP7 block. Pre-incubated SENP8/Z-RLRGG-aminoluciferin, luciferase luminescence interference. inhibition, % at 12.5 µM. 6,200 tested, 39% active;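 active = mean inhibition above about 50% when retested at one dose, limit read from the data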;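 note: plate controls were DMSO wells with completed reaction for no effect and substrate without enzyme for full effect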
SENP8 conf-2: human SENP8 protease inhibitors, confirmation, biochemical, Nedd8 protein substrate, single concentration. shares compounds with SENP8 block-2. purified SENP8, Nedd8-AMC/pro-Nedd8 cleavage fluorescence, 30 min. inhibition, % at 25 µM. 1,400 tested, 15% active; in the data active = inhibition mostly above about 39%, no sharp cut-off; inactive = mostly below about 34%
Starred values were filed as active, the others as inactive; x = no result given.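 Rule for the calls, unless noted: active = mean inhibition above about 50% in the one-dose retest (limit read from the data); inactive = the rest.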

SMILES	HSP90 inh	SENP7 block	SENP6 inh	SENP8 block-1	SENP8 block-2	HSP90 confirm	FLuc counter	SENP8 conf-1	SENP6 confirm	SENP7 conf	Casp3 select	Luc interf	others
Cc1ccc(-n2nnc(-c3nccs3)n2)cc1	76*	98*	94*	94*	14	85*	81*	97*	97*	101*	97*	94*
COc1ccc(C(=O)O/N=C(\N)c2ccccc2)cc1	25*	100*	97*	97*	23	43*	79*	99*	100*	103*	98*	98*
COc1ccc2cc3cc(C(=O)NC4CC4)sc3nc2c1	21*	85*	90*	71*	-401	47*	29*	6	81*	99*	93*	13
CCOC(=O)CCCSc1nc2sc3c(c2c(=O)[nH]1)CCC3	-1	1	-16	-7	-22	x	x	x	x	x	x	x
O=C(O)c1ccc(N/N=C/c2ccc(-c3ccc(Br)cc3)o2)cc1	0	0	-3	-7	-326	x	x	x	x	x	x	x
COc1ccc(/C=N/Nc2nnc(C)n2N)cc1OC	19*	0	10	-5	41*	1	-7	x	x	x	x	x	SENP8 conf-2=18
CCC(CC)NCc1ccc2c(c1)c1ccccc1n2CC	2	4	-3	-4	-24	x	x	x	x	x	x	x
Cc1cccc(Nc2ncccc2C(=O)NCc2cccs2)c1C	-2	-3	-4	-2	22	x	x	x	x	x	x	x
O=C(Nc1nc2c(s1)CCCC2)Oc1ccccc1	0	5	-12	-8	22	x	x	x	x	x	x	x
O=C(c1cc(-c2ccc(Cl)cc2Cl)on1)N1CCOCC1	30*	-9	62*	47	13	46*	43*	49	49	85*	72*	51*
Cc1ccc(Nc2nc(N)c3ccccc3n2)cc1C	26*	92*	-10	93*	-101	53*	37*	94*	96*	101*	94*	96*
Cc1c(C)c2ccc(OCC(=O)Nc3nccs3)cc2oc1=O	58*	84*	56*	51*	-389	73*	56*	6	9	33	42	2
NC(=O)c1ccccc1NC(=O)/C=C/c1cccc(Cl)c1	-3	15	31	3	18	x	x	x	x	x	x	x
CCOc1ccc(C(=O)Nc2cccc(C(=O)O)c2C)cc1Cl	88*	98*	100*	93*	11	92*	68*	97*	98*	102*	80*	97*
CCc1ccc(C2CC(c3ccco3)=NN2S(C)(=O)=O)cc1 (stereo unspecified)	18*	92*	94*	89*	22	22*	13*	96*	97*	102*	96*	92*
CCOc1ccc(/C=N/NC(=O)c2ccncc2)cc1OC	x	x	x	x	-6	x	x	x	x	x	x	x
Cc1ccc2c(c1)NC(=O)C(N1CCOCC1)(C(F)(F)F)O2 (stereo unspecified)	0	1	10	-2	32	x	x	x	x	x	x	x
Cn1c(C(=O)NCc2ccccn2)cc2c(=O)n3ccccc3nc21	-3	0	5	-5	-287	x	x	x	x	x	x	x
CCOC(=O)c1ccccc1NC(=O)/C=C/C(=O)O	0	-1	-27	1	-176	x	x	x	x	x	x	x
Oc1cccc2cnccc12	13	0	-7	-1	7	x	x	x	x	x	x	x
Cn1c(=O)c2[nH]c(CN(Cc3ccccc3)Cc3ccccc3)nc2n(C)c1=O	-5	6	3	4	15	x	x	x	x	x	x	x
CC1CCN(c2ccc(NC(=O)c3ccc([N+](=O)[O-])o3)cc2)CC1	x	78*	75*	45	55*	x	x	-23	-3	6	11	-3	SENP8 conf-2=-1
Nn1cnnc1N/N=C/c1ccc(Cl)c([N+](=O)[O-])c1	46*	-4	-8	-7	66*	-3	-6	x	x	x	x	x	SENP8 conf-2=64*
CCC(=Nc1ccc(Cc2ccncc2)cc1)c1c(O)n(C)c(=O)n(C)c1=O	-1	x	x	x	11	x	x	x	x	x	x	x
Cc1ccc(-c2nc(-c3ccncc3)no2)c(Cl)c1	28*	89*	71*	75*	4	48*	47*	-8	10	42	28	27
COc1ccccc1NS(=O)(=O)c1cc(NC(=O)c2ccc(NC(C)=O)cc2)ccc1N1CCOCC1	x	x	x	x	8	x	x	x	x	x	x	x
O=C(COC(=O)C1CC1)Nc1ccc(OC(F)F)cc1	3	-1	-6	6	-2	x	x	x	x	x	x	x
COc1ccc(-c2nsc3c(N4CCCCC4C)ncnc23)cc1 (stereo unspecified)	78*	78*	88*	81*	-406	83*	80*	68*	71*	76*	76*	11

Assay outcomes as filed in PubChem BioAssay.
